Compound activity as filed in PubChem.
An excerpt weighted towards active compounds, which were near 7.5% of everything screened.
SMN2 splice up: qHTS Assay for Enhancers of SMN2 Splice Variant Expression | HEK293 SMN2-luciferase splicing reporter, luminescence, 30-36 h | Potency, µM (series often up to 46.1 µM), for inactives: at the top dose activity change, positive = activation, usual class: activators | hit rate 2.8% among 210,000 | AID 1458, 2008; also: % of control where 0% means no effect; nearly all actives have a fitted effect of over 55% in size
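HEK293 cells carry an SMN2 […]–luciferase reporter in which exon 7 inclusion puts luciferase in frame. Cells were plated 10-12 h before compound addition, then incubated 30-36 h at 37C. ONE-Glo luminescence was read; sodium butyrate at 4.5 mM final served as control.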
Rab9 promoter act: qHTS Assay for Rab9 Promoter Activators. Huh7 Rab9 promoter-luciferase reporter, luminescence, 24 h. Potency, µM (titrated, usually from 9.22 µM), inactives show at the highest dose activation, negative = inhibition, usual class: activators. hit rate 2.8% among 320,000. AID 485297, 2010; also: % of control where 0% means no effect; nearly all actives have a fitted effect of over 60% in size
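Cell-based reporter: Huh7 stable for Rab9 promoter-driven luciferase, plated in reduced-serum medium with 10% FBS at 1500 cells/well, compound-treated 24 h at 37 °C, luminescence read after 10 min reagent.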
FLuc modulator: qHTS profiling assay for firefly luciferase inhibitor/activator using purifed enzyme and Km concentrations of substrates (counterscreen for miR-21 project) | hit rate 6.9% among 360,000 | AID 588342, 2011 | purified FLuc, Km substrates, luminescence inhibition | Potency, µM (series often up to 57.5 µM), inactives show at the highest dose activity change, negative = inhibition, hits mostly inhibitors | Luciferin 4-monooxygenase (Photinus pyralis), P08659;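 also: plate controls were vehicle for no effect and reference inhibitor for full effect; nearly all actives have a fitted effect of over 55% in size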
Target sequence (P08659 whole entry, looked up): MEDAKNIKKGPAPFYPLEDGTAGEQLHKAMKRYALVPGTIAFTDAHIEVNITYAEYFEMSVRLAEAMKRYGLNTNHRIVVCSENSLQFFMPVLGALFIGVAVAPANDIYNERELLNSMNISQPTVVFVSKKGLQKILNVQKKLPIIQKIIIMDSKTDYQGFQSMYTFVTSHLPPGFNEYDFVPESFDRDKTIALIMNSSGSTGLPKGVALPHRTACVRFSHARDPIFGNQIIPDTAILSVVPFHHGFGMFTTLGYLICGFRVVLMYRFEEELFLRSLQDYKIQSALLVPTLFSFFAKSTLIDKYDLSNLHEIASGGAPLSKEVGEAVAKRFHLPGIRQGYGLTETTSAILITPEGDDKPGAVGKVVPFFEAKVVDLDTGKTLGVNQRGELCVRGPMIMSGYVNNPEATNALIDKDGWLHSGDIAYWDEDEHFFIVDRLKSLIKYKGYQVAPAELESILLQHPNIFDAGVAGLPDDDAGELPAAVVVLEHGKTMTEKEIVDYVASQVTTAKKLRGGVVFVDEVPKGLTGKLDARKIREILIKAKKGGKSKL
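Biochemical qHTS of compounds, final roughly 60 µM downward over six points, against 10 nM purified firefly luciferase using Km concentrations of substrates (10 uM D-luciferin, 10 uM ATP) in Tris acetate pH 7.5 buffer; luminescence output.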
KinaseGlo FLuc: Counterscreen for Luciferase (Kinase-Glo TM) Inhibition; Luciferin 4-monooxygenase (Photuris pensylvanica), Q27757; Kinase-Glo luciferase, ATP luminescence, 8 min; hit rate 0.28% among 200,000; Potency, µM (titrated, usually from 38.3 µM), for the others: at the top dose activity change, negative = inhibition, most hits filed as inhibitors; AID 1379, 2008; also: % is scaled to controls: 0 for no effect and ±100 for the full control effect; nearly all actives have a fitted effect of over 60% in size
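Kinase-Glo luciferase light output from ATP and luciferin was measured with 10 uM ATP, within the enzyme's linear range. Buffer: 50 mM imidazole pH 7.2, 50 mM KCl, 7 mM MgCl2, 0.01% Tween 20, 0.05% BSA; luminescence read after 8 min at ambient temperature.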
NPC1 prom act: qHTS Assay for NPC1 Promoter Activators. hit rate 2.4% among 320,000. Huh7 NPC1 promoter luciferase reporter, 24 h. Potency, µM (top dose mostly 9.22 µM), for the others: at the highest dose activation, most hits filed as activators; also: % of control where 0% means no effect; nearly all actives have a fitted effect of over 60% in size
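In 1536-well qHTS, Huh7 cells harboring an NPC1 promoter–luciferase construct received compound for 24 h; activation was quantified by luminescence following luciferase reagent addition.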
ELG1 genotox: qHTS screen for small molecules that induce genotoxicity in human embryonic kidney (HEK293T) cells expressing luciferase-tagged ELG1 | hit rate 1.3% among 330,000 | HEK293T ELG1-luciferase reporter, luminescence, 16 h | Potency, µM (series often up to 46 µM), for the others: at the highest dose activity change, positive = activation, actives largely listed as activators; also: % of control where 0% means no effect; nearly all actives have a fitted effect of over 60% in size
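ELG1-luciferase HEK293T cells, 2,000/well; compound pinned in; 16 hr, 37 °C, 5% CO2; ONE-Glo, 30 min RT; luminescence on CCD imager.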
Numbers without * were called inactive; ? = inconclusive; . = no result shown. Calls follow the shape of the dose curve; as a rule, active = well fitted curve in the direction sought with a large enough effect; inconclusive = small, poorly fitted or top-dose-only effect, or another doubt; inactive = no such curve, though single readings can be large; an effect the other way counts as inactive or inconclusive. Potency is read from the fitted curve at half-maximal effect.

SMILES	SMN2 splice up	Rab9 promoter act	FLuc modulator	KinaseGlo FLuc	NPC1 prom act	ELG1 genotox
Cc1ccc(/C=N/Nc2ccc(F)cc2F)s1	.	?	13.5µM*	.	1.58µM*	?
CCC(C(=O)Nc1cc(OC)ccc1OC)n1c(C)c2cnn(-c3ccccc3)c(=O)c2c1C (stereo not drawn)	5.1%	.	-6.1%	.	.	.
O=C(COc1ccccc1)Nc1ccccc1Cl	-11.2%	?	15.1µM*	1.6%	?	?
CN(C)S(=O)(=O)Nc1ccc(-c2cn3ccsc3n2)cc1	.	.	26.9µM*	.	.	.
CC1CCc2nc(NC(=O)Cc3cccs3)sc2C1 (stereo not drawn)	14.1µM*	2.24µM*	9.53µM*	-0.2%	3.16µM*	9.2µM*
CCCCC(=O)Nc1ccccc1C(=O)OCC(=O)c1ccc2c(c1)OCCO2	-8.9%	?	1.2µM*	-6.4%	29.4%	4.2%
N/C(=N\OC(=O)c1ccc2c(c1)OCO2)c1cccc([N+](=O)[O-])c1	-9.3%	?	0.426µM*	-23.1%	6.8%	?
O=C(c1ccc(CS(=O)c2ccc(F)cc2)o1)N1CCN(C2CCCCC2)CC1 (stereo not drawn)	.	-13.4%	1.8%	.	2.3%	5.1%
COc1ccc2c(c1)CCc1c(C(=O)N(C)c3ccccc3)noc1-2	5.01µM*	?	13.5µM*	-1.3%	?	?
c1cnc2ccc(-c3ccc4ncccc4c3)cc2c1	.	0.447µM*	0.601µM*	.	1µM*	?
CC(=O)Nc1cccc(C(=O)OCC(=O)Nc2ccc(Cl)cn2)c1	.	-2.5%	?	.	2.1%	11.2%
CC1(C)CC(=O)c2ccc(OCc3ccc([N+](=O)[O-])cc3)cc2O1	.	2.51µM*	6.01µM*	.	2.51µM*	?
Cc1nc(-c2ccc(NC(=O)/C=C\C(=O)O)cc2)cs1	14.3%	1.4%	9.53µM*	-2.5%	0.4%	11.2%
O=C(Nc1ccc(Br)cc1)c1ccc(F)c(S(=O)(=O)N2CCc3ccccc32)c1	.	.	-8.7%	.	.	.
COc1ccc(CN2CCc3c(c(=O)n4ncc(C(=O)N5CCN(c6ccccc6F)CC5)c4n3C)C2)cc1	.	.	-15.9%	.	.	.
O=C(/C=C/c1ccc(F)cc1)N1CCCc2ccccc21	-10.4%	?	?	0.7%	20.5%	12.7%
COc1ccc(C)cc1NC(=O)C(=O)NCCc1csc2nc(-c3ccccc3F)nn12	.	.	-1.2%	.	.	.
Clc1ccccc1Nc1nc(-c2cccnc2)cs1	2.82µM*	0.708µM*	1.69µM*	-21.6%	3.16µM*	?
NC1=NC(=O)/C(=C/c2ccc(Br)cc2)S1	.	0.1%	-12.5%	.	2.6%	0.7%
O=C(NCc1cccs1)c1nn(-c2ccccc2F)nc1CO	-59.1%	.	5.6%	.	.	.
O=c1oc(CCCO)cc2ccc(C#Cc3cccnc3)cc12	.	.	.	.	.	13.1%
COc1cccc(N2CCN(C(=O)c3cnn(-c4ccc(C)cc4C)c3C3CCN(C(=O)OC(C)(C)C)CC3)CC2)c1	.	.	4.6%	.	.	.
O=C(Nc1ccc2[nH]c(=O)[nH]c2c1)c1ccc([N+](=O)[O-])o1	.	-1.3%	-5.2%	.	6.1%	1.1%
CC(=O)c1cc2c(cc1NC(=O)Cc1c(C)noc1C)OCO2	.	.	.	.	.	10.8%
CN1CC(O)C2=CC(=O)C(=O)C=C21 (stereo not drawn)	-6.4%	.	.	.	.	.
SMILES	SMN2 splice up	Rab9 promoter act	FLuc modulator	KinaseGlo FLuc	NPC1 prom act	ELG1 genotox
CCc1ccc(C(=O)Nc2nnn(CC)n2)cc1	0.501µM*	0.501µM*	4.26µM*	?	2µM*	1.64µM*
O=C(/C=C/c1ccnc2ccccc12)c1cccs1	7.08µM*	0.316µM*	0.0675µM*	12.6µM*	0.562µM*	?
CN(C)/C=C1\SC(=S)N(c2ccc(F)cc2)C1=O	.	20.3%	-15.2%	.	10.5%	11.8%
c1ccc(-c2nc3c4ccccc4ccn3c2CN2CCCCC2)cc1	.	12.5%	5.36µM*	.	-1.2%	-3.5%
Cc1cccc(/C(N)=N/OC(=O)c2ccc3c(c2)OCO3)c1	25.1µM*	2.82µM*	0.19µM*	10µM*	2.82µM*	9.2µM*
O=C(O)c1ccc2oc(SCC(=O)N3CCCCC3)nc2c1	12.6µM*	2.51µM*	16.9µM*	-1.5%	3.55µM*	?
COc1cccc(C(=O)N(Cc2ccc(N(C)C)cc2)Cc2ccco2)c1	-0.6%	.	-2.7%	.	.	.
CCOC(=O)c1sc(-c2ccc(Cl)cc2Cl)nc1O	.	-1.3%	16.9µM*	.	-4.5%	2.4%
O=C(Oc1ccc(Oc2ccccc2)cc1)N1CCC(O)CC1	.	?	16.9µM*	.	?	?
O=C(Nc1ccccc1)Nc1nnc(-c2cccs2)s1	?	?	-10.1%	0.2%	?	15.0%
COc1ccc(CC(=O)N2CCc3cc(OC)c(OC)cc3C2COc2cc(C)cc(C)c2)cc1OC (stereo not drawn)	.	.	-2.7%	.	.	.
O=C(c1cnn2c1NC(=C1CC1)C=C2C(F)F)N(C1CCCCC1)C1CCCCC1	.	.	0.8%	.	.	.
O=C(Nc1ccc2oc(-c3ccccc3)nc2c1)c1ccc2c(c1)OCCO2	-45.9%	18.0%	5.36µM*	0.3%	0.3%	-11.2%
CCN(CC)c1ccc(-n2nc3cc(C)c(NC(=O)c4ccccc4C)cc3n2)c(C)c1	6.31µM*	.	7.1%	.	.	.
O=C(NCc1ccc(Cl)cc1)c1ccc(CNS(=O)(=O)c2ccc(F)cc2)cc1	.	.	-0.6%	.	.	.
Cc1ccc(-c2cc(-c3cccs3)[nH]n2)c(O)c1	47.3%	2.7%	6.75µM*	-0.4%	2.9%	4.11µM*
COc1ccc(OCc2cc(C(=O)NC3CCOC(C)(C)C3)no2)c2ccccc12 (stereo not drawn)	.	3.55µM*	8.49µM*	.	2.82µM*	?
CCC(=O)Nc1ccc(NC(=O)c2cccc(OC)c2)nc1	11.2µM*	2.24µM*	10.7µM*	-7.3%	?	?
O=C(O)CSCC(=O)Nc1ccc(-c2nc3ccccc3s2)cc1	.	?	3.01µM*	.	29.0%	?
COc1ccc(-c2nnc(SCC(=O)Oc3ccc(C)cc3)o2)cc1	8.1%	-0.1%	?	-0.1%	-0.4%	-0.2%
CCn1c(C)nc2c(C)[n+](CC(=O)c3ccc(Br)cc3)ccc21	7.1%	1µM*	?	-1.2%	1.12µM*	1.83µM*
Cc1cccc(CNc2ccnc(-c3ccc(C(=O)N(C)C)cc3)n2)c1	-88.0%	.	.	-1.0%	.	.
COCCCNC(=S)N/N=C/c1ccccc1O	.	?	12µM*	.	?	2.2%
Cn1c(O)c(C2=c3ccccc3=NC2=O)[nH]c1=S	8.2%	7.7%	-4.5%	-5.6%	21.1%	-0.9%
